Assay results taken from the supplement of paper PMC10849652.
Of roughly 8,800 targets only a part is listed; those with a hit were picked by preference. About 0.5% of all pairs of compound and target were hits. Values without a mark were called inactive.

How the values were obtained:
Test in all cases: log2 fold change, soluble protein after heating vs DMSO (PISA); higher = thermal stabilisation; K562 lysate, 10 uM; active = over 0.2 and 3.5 SD of the protein, either way, in both replicates (recomputed)
erlotinib = compound: C#Cc1cccc(Nc2ncnc3cc(OCCOC)c(OCCOC)cc23)c1 [erlotinib]
In short: (§1)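 Dounce homogenisation of K562 pellets in PBS pH 7.4 with 1 mM MgCl2 produced a crude extract, used at 1 mg/mL protein. Exposure to 10 μM compound lasted 30 min, and aliquots were then heated for 3 min across 48°C-58°C, pooled and brought to 0.5% NP-40 at 4°C. The supernatant after 21,000xg for 90 min was quantified by TMTpro 16plex LC-MS/MS with channel sums equalised. Duplicate values are given as log-two fold change in thermal stability relative to solvent controls.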

[1] = compound: C/C(=N\NC(=O)C1=CC(=CC=C1)S(=O)(=O)N2CCOCC2)/C3=C(C=CC(=C3)Cl)O
In short: as §1

[2] = compound: C1=CC(=CC=C1C2=NC3=C(N2)C=C(C=C3)C(=O)N)OC4=CC=C(C=C4)Cl
In short: as §1

[3] = compound: C1=CC2=C(C=CC(=C2)/C=C\3/C(=O)NC(=NCC4=CC=CS4)S3)N=C1
In short: as §1

[4] = compound: C1=CC2=NC=CN=C2C=C1/C=C/3\C(=O)NC(=O)S3
In short: as §1

[5] = compound: C1=CC=C(C=C1)C2=NC(=C(N2)C3=CC=NC=C3)C4=CC(=C(C=C4)Cl)O
In short: as §1

[6] = compound: C1=CC=C2C(=C1)C3=NNC4=CC=CC(=C43)C2=O
In short: as §1

[7] = compound: C1CCN(C1)C(=O)NC2=CC=CC(=C2)NC3=NC=C(C(=N3)NCCC4=CN=CN4)Br
In short: as §1

[8] = compound: C1CN(CCC1(CC2=CC=C(C=C2)Cl)N)C3=NC=NC4=C3C=CN4
In short: as §1

IRAK-1-4 Inhibitor I = compound: C1COCCN1CCN2C3=CC=CC=C3N=C2NC(=O)C4=CC(=CC=C4)[N+](=O)[O-] [IRAK-1-4 Inhibitor I]
In short: as §1

Chain of UniProt Q6IPR3 (Q6IPR3 whole entry, looked up): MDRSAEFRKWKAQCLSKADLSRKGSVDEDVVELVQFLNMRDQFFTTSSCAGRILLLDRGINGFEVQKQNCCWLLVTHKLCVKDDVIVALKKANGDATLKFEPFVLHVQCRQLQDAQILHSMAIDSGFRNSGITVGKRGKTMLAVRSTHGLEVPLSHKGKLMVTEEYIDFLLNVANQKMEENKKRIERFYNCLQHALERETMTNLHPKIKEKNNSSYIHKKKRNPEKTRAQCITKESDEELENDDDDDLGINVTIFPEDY
Chain of UniProt Q6NXR4 (Q6NXR4 whole entry, looked up): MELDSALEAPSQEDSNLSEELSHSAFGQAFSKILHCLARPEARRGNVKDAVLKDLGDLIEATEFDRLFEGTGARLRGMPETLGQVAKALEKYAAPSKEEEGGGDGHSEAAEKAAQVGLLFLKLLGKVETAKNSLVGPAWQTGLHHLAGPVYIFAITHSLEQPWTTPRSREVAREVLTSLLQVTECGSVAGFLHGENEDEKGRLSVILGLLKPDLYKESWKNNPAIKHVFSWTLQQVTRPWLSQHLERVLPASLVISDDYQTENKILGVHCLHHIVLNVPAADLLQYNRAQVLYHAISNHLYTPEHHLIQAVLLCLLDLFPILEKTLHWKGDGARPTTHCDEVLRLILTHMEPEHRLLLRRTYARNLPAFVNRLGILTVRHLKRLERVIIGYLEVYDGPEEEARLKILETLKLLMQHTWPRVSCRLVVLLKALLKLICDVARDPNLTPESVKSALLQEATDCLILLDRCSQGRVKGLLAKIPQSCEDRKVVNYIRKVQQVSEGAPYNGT
Chain of UniProt Q9NZI7 (Q9NZI7 whole entry, looked up): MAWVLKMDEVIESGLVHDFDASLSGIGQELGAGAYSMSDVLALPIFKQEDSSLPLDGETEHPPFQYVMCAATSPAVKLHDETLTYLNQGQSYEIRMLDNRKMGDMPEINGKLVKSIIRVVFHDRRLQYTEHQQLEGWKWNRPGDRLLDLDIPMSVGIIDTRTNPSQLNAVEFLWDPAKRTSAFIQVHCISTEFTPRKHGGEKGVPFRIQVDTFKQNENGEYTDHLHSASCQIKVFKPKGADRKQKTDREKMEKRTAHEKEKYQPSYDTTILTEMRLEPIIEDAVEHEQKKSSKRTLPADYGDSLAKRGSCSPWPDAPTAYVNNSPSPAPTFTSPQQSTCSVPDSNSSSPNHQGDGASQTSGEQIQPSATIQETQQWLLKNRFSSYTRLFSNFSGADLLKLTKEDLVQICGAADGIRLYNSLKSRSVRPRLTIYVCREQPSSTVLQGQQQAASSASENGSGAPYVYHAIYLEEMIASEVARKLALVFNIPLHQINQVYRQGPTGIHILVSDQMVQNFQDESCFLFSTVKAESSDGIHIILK
Chain of UniProt O95801 (O95801 whole entry, looked up): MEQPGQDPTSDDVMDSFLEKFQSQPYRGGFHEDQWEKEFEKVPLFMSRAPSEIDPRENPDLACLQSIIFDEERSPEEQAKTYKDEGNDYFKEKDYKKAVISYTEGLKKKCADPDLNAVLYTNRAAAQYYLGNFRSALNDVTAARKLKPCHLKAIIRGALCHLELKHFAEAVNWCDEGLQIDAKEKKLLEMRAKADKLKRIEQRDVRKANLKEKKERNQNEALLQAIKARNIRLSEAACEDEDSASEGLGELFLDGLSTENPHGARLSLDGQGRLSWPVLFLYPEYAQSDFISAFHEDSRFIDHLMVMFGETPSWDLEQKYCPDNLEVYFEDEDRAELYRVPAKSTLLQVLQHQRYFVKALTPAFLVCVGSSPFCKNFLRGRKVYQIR
Chain of UniProt Q9NUY8 (Q9NUY8 whole entry, looked up): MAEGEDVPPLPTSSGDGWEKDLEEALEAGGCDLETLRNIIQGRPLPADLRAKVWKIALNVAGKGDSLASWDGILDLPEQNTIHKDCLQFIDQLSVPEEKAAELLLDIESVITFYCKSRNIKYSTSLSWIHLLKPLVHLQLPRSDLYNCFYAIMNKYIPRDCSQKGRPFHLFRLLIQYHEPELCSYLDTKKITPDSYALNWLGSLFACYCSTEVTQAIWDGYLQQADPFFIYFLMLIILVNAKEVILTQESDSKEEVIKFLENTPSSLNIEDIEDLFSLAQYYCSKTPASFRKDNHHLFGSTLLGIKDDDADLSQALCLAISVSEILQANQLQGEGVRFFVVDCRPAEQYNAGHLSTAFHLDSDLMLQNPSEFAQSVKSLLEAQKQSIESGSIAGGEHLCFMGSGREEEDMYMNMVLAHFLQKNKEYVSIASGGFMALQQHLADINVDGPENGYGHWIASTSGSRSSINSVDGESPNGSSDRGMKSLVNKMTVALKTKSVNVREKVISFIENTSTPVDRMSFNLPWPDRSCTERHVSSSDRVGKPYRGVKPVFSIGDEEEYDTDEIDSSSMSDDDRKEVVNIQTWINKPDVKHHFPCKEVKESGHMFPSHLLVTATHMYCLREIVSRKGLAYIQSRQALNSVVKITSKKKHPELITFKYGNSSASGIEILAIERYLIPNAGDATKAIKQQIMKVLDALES
Chain of UniProt P42167 (P42167 whole entry, looked up): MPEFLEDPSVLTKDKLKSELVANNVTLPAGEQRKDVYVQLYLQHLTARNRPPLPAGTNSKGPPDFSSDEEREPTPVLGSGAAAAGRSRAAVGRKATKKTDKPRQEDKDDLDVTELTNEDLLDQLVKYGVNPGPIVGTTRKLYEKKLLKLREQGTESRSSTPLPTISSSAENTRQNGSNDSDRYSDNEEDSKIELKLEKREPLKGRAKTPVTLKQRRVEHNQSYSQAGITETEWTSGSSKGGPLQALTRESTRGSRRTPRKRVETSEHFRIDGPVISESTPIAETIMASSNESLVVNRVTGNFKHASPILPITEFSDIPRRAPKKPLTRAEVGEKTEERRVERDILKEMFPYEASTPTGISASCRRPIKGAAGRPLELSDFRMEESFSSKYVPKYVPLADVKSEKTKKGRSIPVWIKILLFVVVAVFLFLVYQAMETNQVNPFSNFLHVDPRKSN
Chain of UniProt Q8NDZ6 (Q8NDZ6 whole entry, looked up): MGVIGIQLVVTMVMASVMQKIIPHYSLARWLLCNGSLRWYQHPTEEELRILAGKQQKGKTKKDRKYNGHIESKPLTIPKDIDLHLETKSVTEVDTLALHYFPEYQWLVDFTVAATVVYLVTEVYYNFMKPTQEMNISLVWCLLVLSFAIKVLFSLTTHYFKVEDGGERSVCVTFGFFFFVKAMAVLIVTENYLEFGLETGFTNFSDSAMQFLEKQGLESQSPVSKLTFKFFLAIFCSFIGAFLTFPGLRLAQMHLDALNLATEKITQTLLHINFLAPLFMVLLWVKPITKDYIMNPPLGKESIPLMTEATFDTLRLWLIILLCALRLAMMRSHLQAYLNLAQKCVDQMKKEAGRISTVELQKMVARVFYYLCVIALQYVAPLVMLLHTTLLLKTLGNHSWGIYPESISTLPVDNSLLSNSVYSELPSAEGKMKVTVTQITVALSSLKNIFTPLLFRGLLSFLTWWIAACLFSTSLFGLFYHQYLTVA
Chain of UniProt Q9UKI8 (Q9UKI8 whole entry, looked up): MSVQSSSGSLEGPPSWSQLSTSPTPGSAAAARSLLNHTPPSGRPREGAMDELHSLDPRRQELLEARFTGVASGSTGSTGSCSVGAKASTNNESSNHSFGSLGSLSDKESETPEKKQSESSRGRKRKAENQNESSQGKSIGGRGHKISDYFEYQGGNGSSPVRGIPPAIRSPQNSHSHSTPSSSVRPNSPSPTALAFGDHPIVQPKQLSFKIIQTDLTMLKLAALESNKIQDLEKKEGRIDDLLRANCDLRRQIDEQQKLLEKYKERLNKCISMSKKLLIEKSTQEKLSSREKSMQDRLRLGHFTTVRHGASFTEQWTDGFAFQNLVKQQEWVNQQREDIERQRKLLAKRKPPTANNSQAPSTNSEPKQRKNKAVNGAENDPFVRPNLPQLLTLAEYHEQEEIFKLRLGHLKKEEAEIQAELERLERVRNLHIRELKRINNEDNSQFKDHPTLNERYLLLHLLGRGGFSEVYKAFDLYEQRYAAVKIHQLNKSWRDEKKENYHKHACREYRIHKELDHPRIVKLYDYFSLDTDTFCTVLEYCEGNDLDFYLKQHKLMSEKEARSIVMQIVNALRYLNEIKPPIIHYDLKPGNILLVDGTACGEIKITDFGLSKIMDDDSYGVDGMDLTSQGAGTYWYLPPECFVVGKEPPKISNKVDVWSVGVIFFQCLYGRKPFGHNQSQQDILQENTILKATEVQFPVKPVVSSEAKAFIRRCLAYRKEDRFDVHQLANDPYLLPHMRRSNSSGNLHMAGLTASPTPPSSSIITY
Chain of UniProt Q969Z0 (Q969Z0 whole entry, looked up): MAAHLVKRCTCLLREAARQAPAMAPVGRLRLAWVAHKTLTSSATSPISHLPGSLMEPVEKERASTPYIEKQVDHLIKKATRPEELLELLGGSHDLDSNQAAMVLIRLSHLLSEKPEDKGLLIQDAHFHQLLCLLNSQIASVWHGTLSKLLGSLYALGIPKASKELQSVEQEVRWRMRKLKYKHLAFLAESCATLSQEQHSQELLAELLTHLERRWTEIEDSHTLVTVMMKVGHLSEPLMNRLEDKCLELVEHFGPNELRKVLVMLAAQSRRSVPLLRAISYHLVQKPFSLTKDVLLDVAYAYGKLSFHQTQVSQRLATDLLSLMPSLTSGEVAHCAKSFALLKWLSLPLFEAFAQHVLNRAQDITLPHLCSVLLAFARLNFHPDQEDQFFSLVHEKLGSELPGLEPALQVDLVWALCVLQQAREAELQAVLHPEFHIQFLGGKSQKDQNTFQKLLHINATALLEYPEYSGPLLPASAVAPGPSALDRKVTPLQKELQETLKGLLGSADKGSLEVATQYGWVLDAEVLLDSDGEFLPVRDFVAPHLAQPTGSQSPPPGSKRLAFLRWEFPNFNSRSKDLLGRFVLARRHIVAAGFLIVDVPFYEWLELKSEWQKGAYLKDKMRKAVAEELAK
Chain of UniProt P61960 (P61960 whole entry, looked up): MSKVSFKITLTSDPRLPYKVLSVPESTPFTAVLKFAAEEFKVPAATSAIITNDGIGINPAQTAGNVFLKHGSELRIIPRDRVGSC

Target	log2 fold change (erlotinib)	log2 fold change [1]	log2 fold change [2]	log2 fold change [3]	log2 fold change [4]	log2 fold change [5]	log2 fold change [6]	log2 fold change [7]	log2 fold change [8]	log2 fold change (IRAK-1-4 Inhibitor I)
TMPO (UniProt P42167)	-0.016	0.021	-0.021	-0.027	0.014	-0.029	-0.073	-0.019	-0.032	-0.002
TJP1 isoform 2 (UniProt Q07157)	-0.002	0	0.037	-0.007	-0.082	-0.018	-0.041	-0.075	0.039	0.015
UBE4A isoform 2 (UniProt Q14139)	0.031	0.091	0.023	0.013	-0.023	-0.021	-0.082	-0.028	0.035	0.004
TTI2 (UniProt Q6NXR4)	-0.003	0.037	0.023	0.047	0.013	0.012	-0.015	-0.028	0.007	0.014
TESC (UniProt Q96BS2)	-0.043	0.042	0.03	0.074	-0.042	-0.006	0.036	0.003	0.04	-0.003
UBA1 (UniProt P22314)	0.034	0.017	-0.022	0.003	0.004	0.002	-0.044	0	0.02	-0.013
TBC1D23 (UniProt Q9NUY8)	0.003	-0.01	0.017	0.022	-0.015	0.011	-0.018	-0.018	-0.001	0
TTLL12 (UniProt V9GY16)	0.144	0.13	-0.193	-0.05	0.074	-0.061	-0.072	-0.167	0.128	0.229
TRADD (UniProt Q15628)	0.053	0.258 (active)	0.03	-0.224	0.009	-0.013	0.251	0.029	0.076	0.033
TRAPPC9 isoform 2 (UniProt Q96Q05)	0.033	0.113	-0.01	0.006	-0.04	-0.012	-0.005	0.027	0.034	0.027
TMEM87B (UniProt Q96K49)	-0.016	0.103	0.093	-0.003	0.117	0.03	-0.019	0.006	-0.008	-0.045
TBRG4 (UniProt Q969Z0)	0.033	-0.048	-0.036	0.001	0.013	-0.044	-0.031	0.013	0.008	-0.009
TRIM23 (UniProt P36406)	-0.044	-0.022	0.037	0.014	0.034	0.493	-0.011	-0.017	0.105	0.183
UBR5 (UniProt O95071)	0.005	-0.029	-0.024	-0.002	-0.012	-0.013	-0.033	-0.001	0.007	0.001
TPM1 isoform 4 (UniProt P09493)	-0.126	-0.004	0.005	0.018	0.114	-0.026	-0.015	0.014	-0.052	-0.009
TMEM161B (UniProt Q8NDZ6)	0.051	-0.08	-0.017	0.174	0.007	-0.068	-0.133	0.052	-0.01	0.09
UBP1 (UniProt Q9NZI7)	0.018	-0.109	-0.095	0.048	0.016	0.01	0.032	-0.034	-0.017	0.029
TTC27 (UniProt Q6P3X3)	0.017	0.018	-0.043	0.004	0.007	-0.014	-0.028	-0.015	0.006	-0.013
TUBA4A (UniProt P68366)	0.074	0.019	-0.017	-0.034	-0.01	-0.036	-0.017	0	0.036	0.032
TOX4 (UniProt O94842)	-0.016	-0.025	0.049	0.037	-0.052	0.04	-0.003	-0.014	0.053	-0.025
UFM1 (UniProt P61960)	0.035	0.078	-0.003	0.085	0.029	-0.013	0.123	0.066	0.013	-0.009
TNIK isoform 4 (UniProt Q9UKE5)	-0.015	-0.037	-0.035	0.119	0.003	0.125	0.244	0.113	-0.031	-0.019
TYW3 (UniProt Q6IPR3)	-0.002	0.003	0.063	-0.032	-0.008	0.002	-0.07	-0.054	0.014	0.018
TUBB (UniProt P07437)	0.029	-0.017	0.014	-0.006	0.008	0.008	-0.03	0.006	0.043	0.027
TRMT2A (UniProt Q8IZ69)	-0.042	-0.015	-0.007	0.012	-0.012	-0.012	-0.004	-0.005	0.002	-0.007
UGDH (UniProt O60701)	0.002	0.046	-0.02	-0.009	0.02	-0.041	-0.051	-0.004	-0.052	-0.053
TRIP13 (UniProt Q15645)	0.034	-0.117	0.007	0.04	-0.034	0.009	-0.038	0	-0.002	0.005
THOC5 (UniProt Q13769)	0.013	-0.105	0.036	-0.035	0.008	-0.001	-0.016	0.005	0.001	-0.012
TLK1 isoform 2 (UniProt Q9UKI8)	0	-0.029	-0.024	-0.013	-0.007	-0.016	0.145	0.007	0.099	0.023
TTC4 (UniProt O95801)	0.01	0.013	0.001	0.003	0.005	0.007	-0.038	-0.029	0.025	-0.008
